Among the data in publication PMC7862700, “An all-to-all approach to the identification of sequence-specific readers for epigenetic DNA modifications on cytosine” are binding signal values, retold here.

Holding throughout (assay): DAPPL (digital affinity profiling via proximity ligation, sequencing); 10 mM Tris-HCl pH 7.5, 50 mM NaCl, 1 mM DTT, 4% glycerol, room temperature, 30 min; GST-TFs on glutathione beads, 16-mer random dsDNA library, 0.1% formaldehyde crosslink after washing; high values mean tight binding
For one assay, the target named is T1, FLI1 (Homo sapiens, UniProt Q01543 1-452).
T1 sequence: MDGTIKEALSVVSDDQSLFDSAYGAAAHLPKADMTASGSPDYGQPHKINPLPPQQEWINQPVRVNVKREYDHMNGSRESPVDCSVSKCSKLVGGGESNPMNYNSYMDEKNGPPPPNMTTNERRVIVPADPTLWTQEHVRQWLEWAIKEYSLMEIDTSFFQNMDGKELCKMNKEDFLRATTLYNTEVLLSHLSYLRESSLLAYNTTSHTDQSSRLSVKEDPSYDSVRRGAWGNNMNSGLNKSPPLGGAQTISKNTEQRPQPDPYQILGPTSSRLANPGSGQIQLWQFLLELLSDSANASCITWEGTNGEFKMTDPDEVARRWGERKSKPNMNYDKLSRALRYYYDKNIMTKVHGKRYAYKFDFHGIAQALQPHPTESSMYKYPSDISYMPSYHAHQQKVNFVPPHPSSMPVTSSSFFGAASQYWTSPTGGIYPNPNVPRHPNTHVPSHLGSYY
The note with it: protein: recombinant; tags: N-terminal GST; dsDNA, one strand shown. An outline of the steps:
(§1)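 After expression in yeast as GST fusions, human transcription factors were bound to glutathione beads, DNA-barcoded and mixed with a tag-only sample. The pools were incubated with 200 nmole of a 16-mer random double-stranded DNA library in Tris/NaCl/DTT/glycerol buffer (30 min, room temperature), washed and crosslinked with 0.1% formaldehyde. Proximity ligation with BsaI/T4 ligase ran for 1 h at 37 °C, before PCR amplification and sequencing on an Illumina NextSeq500. Binding signal is a hexamer's read frequency for a factor divided by its frequency for the tag-only sample.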

The target in a further assay is T2, ELK1 (Homo sapiens, UniProt P19419 1-428).
T2 sequence: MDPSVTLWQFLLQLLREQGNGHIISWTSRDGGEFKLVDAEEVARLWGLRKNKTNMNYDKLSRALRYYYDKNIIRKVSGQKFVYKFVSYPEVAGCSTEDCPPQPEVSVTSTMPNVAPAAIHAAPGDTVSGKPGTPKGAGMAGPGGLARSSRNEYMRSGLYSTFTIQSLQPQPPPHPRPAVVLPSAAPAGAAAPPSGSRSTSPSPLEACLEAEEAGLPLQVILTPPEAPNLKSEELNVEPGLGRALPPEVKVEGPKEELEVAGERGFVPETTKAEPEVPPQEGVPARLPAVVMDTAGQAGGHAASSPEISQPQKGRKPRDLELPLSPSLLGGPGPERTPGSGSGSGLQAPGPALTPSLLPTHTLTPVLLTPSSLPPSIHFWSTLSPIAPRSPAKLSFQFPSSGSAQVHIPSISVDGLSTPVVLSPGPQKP
The settings on record: protein: recombinant; tags: N-terminal GST; dsDNA, one strand shown. Put shortly: as §1

The target in a further assay is T3, GABPA (Homo sapiens, UniProt Q06546 1-454).
T3 sequence: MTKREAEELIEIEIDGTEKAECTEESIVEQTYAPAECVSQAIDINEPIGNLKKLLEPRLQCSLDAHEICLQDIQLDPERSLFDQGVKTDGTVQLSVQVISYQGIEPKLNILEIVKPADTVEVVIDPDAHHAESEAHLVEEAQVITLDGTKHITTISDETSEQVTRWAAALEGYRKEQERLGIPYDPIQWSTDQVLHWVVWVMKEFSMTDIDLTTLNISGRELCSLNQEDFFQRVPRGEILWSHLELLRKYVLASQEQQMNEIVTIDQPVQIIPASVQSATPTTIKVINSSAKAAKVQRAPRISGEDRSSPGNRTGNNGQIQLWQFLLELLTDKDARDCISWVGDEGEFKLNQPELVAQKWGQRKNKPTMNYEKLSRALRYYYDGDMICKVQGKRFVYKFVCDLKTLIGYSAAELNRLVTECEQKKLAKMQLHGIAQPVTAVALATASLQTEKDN
The note with it: protein: recombinant; tags: N-terminal GST; dsDNA, one strand shown. An outline of the steps:
as §1

The target of another assay is T4, ERG (Homo sapiens, UniProt P11308 1-479).
T4 sequence: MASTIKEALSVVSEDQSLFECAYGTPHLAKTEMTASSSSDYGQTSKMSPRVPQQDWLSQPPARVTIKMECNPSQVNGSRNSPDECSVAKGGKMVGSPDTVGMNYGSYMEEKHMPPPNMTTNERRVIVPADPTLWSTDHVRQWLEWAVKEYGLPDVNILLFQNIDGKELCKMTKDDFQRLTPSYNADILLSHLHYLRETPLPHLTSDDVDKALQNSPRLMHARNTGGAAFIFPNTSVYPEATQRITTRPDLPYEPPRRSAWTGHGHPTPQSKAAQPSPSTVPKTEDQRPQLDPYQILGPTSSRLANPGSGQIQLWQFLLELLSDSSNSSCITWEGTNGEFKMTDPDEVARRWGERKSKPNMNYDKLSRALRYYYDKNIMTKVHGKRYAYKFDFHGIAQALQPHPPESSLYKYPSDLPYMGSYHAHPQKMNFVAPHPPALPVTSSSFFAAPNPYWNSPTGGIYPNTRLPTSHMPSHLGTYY
The settings on record: protein: recombinant; tags: N-terminal GST; dsDNA, one strand shown. An outline of the steps:
as §1

Another assay addresses ELF1 (Homo sapiens, UniProt P32519 1-619). The note with it: protein: recombinant; tags: N-terminal GST; dsDNA, one strand shown. Put shortly: as §1
In another assay the target is T5, EHF (Homo sapiens, UniProt Q9NZC4 1-300).
T5 sequence: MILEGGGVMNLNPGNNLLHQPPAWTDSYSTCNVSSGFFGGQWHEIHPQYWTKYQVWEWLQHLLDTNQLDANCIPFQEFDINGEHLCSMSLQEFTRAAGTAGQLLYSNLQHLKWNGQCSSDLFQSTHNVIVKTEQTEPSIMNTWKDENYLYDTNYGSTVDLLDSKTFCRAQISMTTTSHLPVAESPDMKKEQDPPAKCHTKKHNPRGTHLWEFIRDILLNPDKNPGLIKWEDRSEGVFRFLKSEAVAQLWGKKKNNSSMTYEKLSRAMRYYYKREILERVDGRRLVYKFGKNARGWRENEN
The settings on record: protein: recombinant; tags: N-terminal GST; dsDNA, one strand shown. An outline of the steps:
as §1

The target of a further assay is SPI1 (Homo sapiens, UniProt P17947 1-270). The note with it: protein: recombinant; tags: N-terminal GST; dsDNA, one strand shown. An outline of the steps:
as §1

The next assay deals with SPIB (Homo sapiens, UniProt Q01892 1-262). The note with it: protein: recombinant; tags: N-terminal GST; dsDNA, one strand shown. An outline of the steps:
as §1

For the next assay, the target named is T6, ELK3 (Homo sapiens, UniProt P41970 1-407).
T6 sequence: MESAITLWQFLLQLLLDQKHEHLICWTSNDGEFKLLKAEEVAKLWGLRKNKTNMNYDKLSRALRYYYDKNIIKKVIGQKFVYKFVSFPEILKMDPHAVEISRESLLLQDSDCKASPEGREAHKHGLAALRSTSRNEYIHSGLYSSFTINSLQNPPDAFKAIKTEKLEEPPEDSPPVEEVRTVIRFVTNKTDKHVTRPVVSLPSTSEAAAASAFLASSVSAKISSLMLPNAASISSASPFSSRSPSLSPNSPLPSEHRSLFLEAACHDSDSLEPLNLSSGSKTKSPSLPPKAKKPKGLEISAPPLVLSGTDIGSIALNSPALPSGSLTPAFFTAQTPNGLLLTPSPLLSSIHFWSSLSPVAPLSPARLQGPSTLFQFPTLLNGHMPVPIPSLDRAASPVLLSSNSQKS
The note with it: protein: recombinant; tags: N-terminal GST; dsDNA, one strand shown. An outline of the steps: as §1

The target of a further assay is T7, FEV (Homo sapiens, UniProt Q99581 1-238).
T7 sequence: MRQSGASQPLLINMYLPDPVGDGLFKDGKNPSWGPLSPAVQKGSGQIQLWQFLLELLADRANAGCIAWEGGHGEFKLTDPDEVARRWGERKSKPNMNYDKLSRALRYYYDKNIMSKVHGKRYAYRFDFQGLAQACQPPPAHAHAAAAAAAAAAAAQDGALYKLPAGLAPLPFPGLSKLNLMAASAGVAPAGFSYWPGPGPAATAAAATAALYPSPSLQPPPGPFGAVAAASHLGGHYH
The note with it: protein: recombinant; tags: N-terminal GST; dsDNA, one strand shown. Put shortly: as §1

The next assay has as its target ETV5 (Homo sapiens, UniProt P41161 1-510). The note with it: protein: recombinant; tags: N-terminal GST; dsDNA, one strand shown. Put shortly:
as §1

The target of the next assay is HSF1 (Homo sapiens, UniProt Q00613 1-529). The settings on record: protein: recombinant; tags: N-terminal GST; chain copies: 3; dsDNA, one strand shown. Put shortly:
as §1

A further assay has as its target T8, SPIC (Homo sapiens, UniProt Q8N5J4 1-248).
T8 sequence: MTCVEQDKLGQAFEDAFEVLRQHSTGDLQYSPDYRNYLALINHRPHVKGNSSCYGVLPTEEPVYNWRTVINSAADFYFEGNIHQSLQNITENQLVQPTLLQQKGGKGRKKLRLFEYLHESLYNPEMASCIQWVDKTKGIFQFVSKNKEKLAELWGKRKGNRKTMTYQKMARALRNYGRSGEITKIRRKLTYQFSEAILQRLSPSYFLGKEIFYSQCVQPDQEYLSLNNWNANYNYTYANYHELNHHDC
The settings on record: protein: recombinant; tags: N-terminal GST; dsDNA, one strand shown. Put shortly:
as §1

The target in the next assay is ELF4 (Homo sapiens, UniProt Q99607 1-663). The note with it: protein: recombinant; tags: N-terminal GST; dsDNA, one strand shown. Put shortly: as §1
Sequence of ELF4 (Q99607 whole entry): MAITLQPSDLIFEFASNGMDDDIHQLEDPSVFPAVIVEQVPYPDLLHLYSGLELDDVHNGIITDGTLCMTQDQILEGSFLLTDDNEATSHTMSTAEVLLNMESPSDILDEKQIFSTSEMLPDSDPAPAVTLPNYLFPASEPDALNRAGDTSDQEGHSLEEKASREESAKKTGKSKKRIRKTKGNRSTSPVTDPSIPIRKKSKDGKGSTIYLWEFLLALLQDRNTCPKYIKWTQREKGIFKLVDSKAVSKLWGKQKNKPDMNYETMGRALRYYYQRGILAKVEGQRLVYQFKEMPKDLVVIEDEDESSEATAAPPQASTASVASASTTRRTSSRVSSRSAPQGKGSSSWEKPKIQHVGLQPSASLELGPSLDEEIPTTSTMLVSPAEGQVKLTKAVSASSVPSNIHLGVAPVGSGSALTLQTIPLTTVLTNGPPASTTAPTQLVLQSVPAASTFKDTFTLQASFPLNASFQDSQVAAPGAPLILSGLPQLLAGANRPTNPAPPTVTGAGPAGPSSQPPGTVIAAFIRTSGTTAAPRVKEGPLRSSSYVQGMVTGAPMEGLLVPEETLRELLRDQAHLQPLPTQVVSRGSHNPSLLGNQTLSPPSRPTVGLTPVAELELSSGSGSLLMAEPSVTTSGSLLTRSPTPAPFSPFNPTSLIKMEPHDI
For another assay, the target named is T9, ELK4 (Homo sapiens, UniProt P28324-2 1-405).
T9 sequence: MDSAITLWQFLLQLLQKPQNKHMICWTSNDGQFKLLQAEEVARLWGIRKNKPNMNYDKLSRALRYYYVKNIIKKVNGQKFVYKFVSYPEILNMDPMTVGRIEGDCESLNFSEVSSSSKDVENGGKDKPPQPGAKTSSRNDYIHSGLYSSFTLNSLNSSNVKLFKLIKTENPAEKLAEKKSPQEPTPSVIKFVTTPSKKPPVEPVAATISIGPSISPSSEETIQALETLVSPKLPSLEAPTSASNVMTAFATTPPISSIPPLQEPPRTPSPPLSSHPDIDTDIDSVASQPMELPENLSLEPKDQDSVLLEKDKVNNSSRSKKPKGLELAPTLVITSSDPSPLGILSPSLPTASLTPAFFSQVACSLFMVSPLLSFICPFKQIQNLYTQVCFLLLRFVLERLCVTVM
The settings on record: protein: recombinant; tags: N-terminal GST; dsDNA, one strand shown. Put shortly: as §1

In a further assay the target is T10, ETV2 (Homo sapiens, UniProt O00321 1-342).
T10 sequence: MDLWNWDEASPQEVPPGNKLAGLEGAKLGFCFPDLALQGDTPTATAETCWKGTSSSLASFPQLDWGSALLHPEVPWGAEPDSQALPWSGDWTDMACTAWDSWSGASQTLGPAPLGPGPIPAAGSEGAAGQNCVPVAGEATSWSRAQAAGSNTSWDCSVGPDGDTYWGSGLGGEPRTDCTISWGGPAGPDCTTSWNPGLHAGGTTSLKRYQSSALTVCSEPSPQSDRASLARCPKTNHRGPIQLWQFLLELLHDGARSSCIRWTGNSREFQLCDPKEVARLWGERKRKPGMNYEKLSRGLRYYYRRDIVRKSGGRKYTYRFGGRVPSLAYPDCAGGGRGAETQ
The settings on record: protein: recombinant; tags: N-terminal GST; dsDNA, one strand shown. An outline of the steps: as §1

For another assay, the target named is T11, ELF3 (Homo sapiens, UniProt P78545 1-371).
T11 sequence: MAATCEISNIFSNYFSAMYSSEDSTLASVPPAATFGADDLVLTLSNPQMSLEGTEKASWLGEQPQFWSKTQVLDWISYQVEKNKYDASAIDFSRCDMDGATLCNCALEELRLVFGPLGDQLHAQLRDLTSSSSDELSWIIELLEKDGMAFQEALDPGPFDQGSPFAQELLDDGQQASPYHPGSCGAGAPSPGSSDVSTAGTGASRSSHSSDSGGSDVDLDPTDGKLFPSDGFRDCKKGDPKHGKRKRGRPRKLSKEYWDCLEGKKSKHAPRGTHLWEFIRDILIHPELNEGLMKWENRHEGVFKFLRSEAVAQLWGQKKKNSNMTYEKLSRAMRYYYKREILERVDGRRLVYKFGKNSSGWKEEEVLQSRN
The settings on record: protein: recombinant; tags: N-terminal GST; dsDNA, one strand shown. An outline of the steps: as §1

The target of the next assay is ETV1 (Homo sapiens, UniProt P50549 1-477). The settings on record: protein: recombinant; tags: N-terminal GST; dsDNA, one strand shown. An outline of the steps: as §1
Sequence of ETV1 (P50549 whole entry): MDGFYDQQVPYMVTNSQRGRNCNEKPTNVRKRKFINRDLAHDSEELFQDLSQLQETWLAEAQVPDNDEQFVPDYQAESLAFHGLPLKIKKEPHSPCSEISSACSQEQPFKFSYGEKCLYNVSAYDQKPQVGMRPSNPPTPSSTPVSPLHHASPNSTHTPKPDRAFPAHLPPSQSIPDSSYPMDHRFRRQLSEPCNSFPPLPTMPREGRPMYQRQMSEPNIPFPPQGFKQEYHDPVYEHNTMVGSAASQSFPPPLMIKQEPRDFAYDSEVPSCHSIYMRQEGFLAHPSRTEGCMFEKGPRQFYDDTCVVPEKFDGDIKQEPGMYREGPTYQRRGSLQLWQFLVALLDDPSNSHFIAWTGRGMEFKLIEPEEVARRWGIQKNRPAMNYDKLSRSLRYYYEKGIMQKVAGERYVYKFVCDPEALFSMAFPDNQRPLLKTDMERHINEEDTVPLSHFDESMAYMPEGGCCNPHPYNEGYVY

Sequence of ETV5 (P41161 whole entry): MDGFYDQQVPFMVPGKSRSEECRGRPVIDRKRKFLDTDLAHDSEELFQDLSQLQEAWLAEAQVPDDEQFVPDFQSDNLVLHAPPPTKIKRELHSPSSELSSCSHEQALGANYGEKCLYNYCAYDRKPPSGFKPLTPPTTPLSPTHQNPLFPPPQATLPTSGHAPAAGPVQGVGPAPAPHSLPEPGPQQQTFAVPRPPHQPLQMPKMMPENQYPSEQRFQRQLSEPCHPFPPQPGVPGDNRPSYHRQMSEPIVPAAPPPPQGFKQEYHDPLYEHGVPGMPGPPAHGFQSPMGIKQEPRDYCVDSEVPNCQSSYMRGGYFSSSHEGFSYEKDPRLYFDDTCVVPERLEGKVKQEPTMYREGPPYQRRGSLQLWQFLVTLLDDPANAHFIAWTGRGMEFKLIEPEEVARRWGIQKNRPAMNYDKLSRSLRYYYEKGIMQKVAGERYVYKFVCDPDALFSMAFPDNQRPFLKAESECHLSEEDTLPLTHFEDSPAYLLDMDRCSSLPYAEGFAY
Sequence of ELF1 (P32519 whole entry): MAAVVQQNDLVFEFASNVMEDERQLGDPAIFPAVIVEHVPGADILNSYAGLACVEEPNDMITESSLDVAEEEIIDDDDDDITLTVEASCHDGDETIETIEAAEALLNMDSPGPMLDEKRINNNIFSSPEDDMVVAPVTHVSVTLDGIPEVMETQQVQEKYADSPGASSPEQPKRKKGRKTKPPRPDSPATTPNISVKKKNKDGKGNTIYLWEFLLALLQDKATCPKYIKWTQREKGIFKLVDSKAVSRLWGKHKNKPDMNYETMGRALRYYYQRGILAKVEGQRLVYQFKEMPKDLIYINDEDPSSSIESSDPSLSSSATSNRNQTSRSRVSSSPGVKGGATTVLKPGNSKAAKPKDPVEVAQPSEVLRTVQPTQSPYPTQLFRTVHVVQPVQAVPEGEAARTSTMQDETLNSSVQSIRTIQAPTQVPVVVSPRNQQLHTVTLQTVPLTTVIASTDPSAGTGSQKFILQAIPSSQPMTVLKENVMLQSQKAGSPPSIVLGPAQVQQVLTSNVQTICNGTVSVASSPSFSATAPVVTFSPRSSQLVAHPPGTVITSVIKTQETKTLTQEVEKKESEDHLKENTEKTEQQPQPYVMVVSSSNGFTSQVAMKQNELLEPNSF
Sequence of SPIB (Q01892 whole entry): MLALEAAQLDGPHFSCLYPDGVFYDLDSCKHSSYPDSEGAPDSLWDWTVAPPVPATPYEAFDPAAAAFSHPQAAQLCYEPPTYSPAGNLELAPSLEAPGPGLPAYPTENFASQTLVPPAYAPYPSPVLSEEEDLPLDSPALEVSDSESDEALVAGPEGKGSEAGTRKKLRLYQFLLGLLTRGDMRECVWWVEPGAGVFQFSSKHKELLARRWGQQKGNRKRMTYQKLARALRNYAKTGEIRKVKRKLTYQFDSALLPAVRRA
Sequence of HSF1 (Q00613 whole entry): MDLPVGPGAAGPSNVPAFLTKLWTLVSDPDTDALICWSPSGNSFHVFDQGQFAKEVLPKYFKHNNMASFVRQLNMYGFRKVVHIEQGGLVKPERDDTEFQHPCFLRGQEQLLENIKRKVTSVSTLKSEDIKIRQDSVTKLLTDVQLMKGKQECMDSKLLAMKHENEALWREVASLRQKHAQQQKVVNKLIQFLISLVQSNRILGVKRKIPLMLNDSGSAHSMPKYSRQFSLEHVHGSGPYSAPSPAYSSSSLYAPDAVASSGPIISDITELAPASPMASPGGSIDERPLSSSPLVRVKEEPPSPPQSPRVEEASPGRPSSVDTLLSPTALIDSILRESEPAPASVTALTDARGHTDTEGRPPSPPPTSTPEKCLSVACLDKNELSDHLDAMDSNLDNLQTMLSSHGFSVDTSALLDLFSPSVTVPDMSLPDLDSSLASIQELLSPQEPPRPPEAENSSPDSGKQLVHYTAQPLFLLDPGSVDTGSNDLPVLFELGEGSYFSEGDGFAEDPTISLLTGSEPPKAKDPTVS

As for GGATCC, the binding signal with FLI1 was 1.15 fold enrichment (6-mer frequency, TF over GST control); in the assay with ELK1, 1.13 fold enrichment (6-mer frequency, TF over GST control); in the assay with GABPA, 1.18 fold enrichment (6-mer frequency, TF over GST control); in the assay with ERG, 1.25 fold enrichment (6-mer frequency, TF over GST control); with ELF1, 1.18 fold enrichment (6-mer frequency, TF over GST control); with EHF, 1.16 fold enrichment (6-mer frequency, TF over GST control). Besides, the binding signal was 1.06 fold enrichment (6-mer frequency, TF over GST control) in the assay with SPI1; 1.24 fold enrichment (6-mer frequency, TF over GST control) in the assay with SPIB; 1.07 fold enrichment (6-mer frequency, TF over GST control) with ELK3; 1.16 fold enrichment (6-mer frequency, TF over GST control) with FEV; 1.17 fold enrichment (6-mer frequency, TF over GST control) with ETV5; 1.04 fold enrichment (6-mer frequency, TF over GST control) in the assay with HSF1. Further, the binding signal was 1.13 fold enrichment (6-mer frequency, TF over GST control) with SPIC; 1.13 fold enrichment (6-mer frequency, TF over GST control) in the assay with ELF4; 1.05 fold enrichment (6-mer frequency, TF over GST control) in the assay with ELK4; 1.29 fold enrichment (6-mer frequency, TF over GST control) with ETV2; 1.29 fold enrichment (6-mer frequency, TF over GST control) with ELF3; 1.14 fold enrichment (6-mer frequency, TF over GST control) in the assay with ETV1.
